Results from ChEMBL document CHEMBL4513216, “Probing the Open Global Health Chemical Diversity Library for Multistage-Active Starting Points for Next-Generation Antimalarials” (ACS Infect Dis, 2020).
Screen size: about 69,000 compounds; about 8,600 (12%) showed an effect of 50% or more. Only a selection was taken, and strong results are over-represented in it overall.

The compounds below were run on Plasmodium berghei (assay: Screen against P. berghei liver stage (PbLuc), transformed with Luciferase, at 10uM). Details: tested at 10 uM.
Type: functional, HepG2
For `Cc1nc(CN2CCCC(Cn3cncn3)C2)no1` (stereo not drawn), the INHIBITION was 34.7%. Work on `Cc1cccn2c(=O)cc(CSCC(=O)Nc3nnc(C(C)C)s3)nc12` yielded an INHIBITION of 14.7%. `CN(C)c1nc2c(c(=O)[nH]1)CCN(C(=O)c1ccc(=O)[nH]c1)C2` gave an INHIBITION of 4.1%. For `Cc1nnc2n1CCN(CCOc1ccc(C(C)(C)C)cc1)C2`, the INHIBITION was 13.3%. `CC1CN(C)CCN1CC(=O)NCCOc1ccc(Cl)cc1` (stereo not drawn) was tested, and the INHIBITION was 35.95%. `CN1C(=O)CC(C(=O)O)C12CCN(c1ccc3cccc(Cl)c3n1)CC2` (stereo not drawn) was tested, and the INHIBITION was -0.273%. `CC(C)Oc1ncnc2c1CCN(Cc1ccoc1)CC2` gave an INHIBITION of 8.85%. Compound `CCOCCc1nc(CCc2ccccc2)n[nH]1` has an INHIBITION of 26.7%. In the case of `CC(NC(=O)NCc1cc(Br)cs1)c1ccccn1` (stereo not drawn), the INHIBITION is reported as 82.6%. `COc1ncc(-c2ccc(O)cc2)c(OC)n1` was tested, and the INHIBITION was 27.6%. In the case of `COCCOc1ccc(F)cc1NCc1nc2ccccc2n1C`, the INHIBITION is reported as -3.12%. `CCCc1nc(N[C@H]2COC[C@@H]2N2CCCC2)c2cnn(C)c2n1` showed an INHIBITION of 25.8%. `O=C(Cn1ccc2ccccc21)NC[C@@H]1CCCN2CCCC[C@H]12` was tested, and the INHIBITION was 23.5%. In the case of `O=C(Cc1ccsc1)N1CCC(Cn2cc(CCO)nn2)CC1`, the INHIBITION is reported as 57.1%. `O=C(N1CCCO1)[C@@]12CCO[C@@H]1CCN(Cc1ccsc1)C2` gave an INHIBITION of 14.5%. Work on `CN(C)CCN(Cc1cccc(F)c1)C(=O)c1ccc2nccn2c1` yielded an INHIBITION of 2.91%. In the case of `CCN(CC)C(=O)CSc1ncc[nH]1`, the INHIBITION is reported as 44.2%. With `CC(=O)N1CCCCC1c1nc2c(c(NC3CCCC3)n1)CN(C)CC2` (stereo not drawn) the INHIBITION was 38.2%. `COCCN1CCC2(CCN(Cc3cccs3)CC2)C1=O` showed an INHIBITION of -3.12%. `C1CC(NCC2CC2)CN(Cc2noc(C3CC3)n2)C1` (stereo not drawn) showed an INHIBITION of 19.5%. For `CCN(CC)C(=O)CN1CCC(c2nc(C)c3c(n2)N(C)CCC3)CC1`, the INHIBITION was 8.12%. In the case of `CC(=O)NC1CCN(c2ccnc(C3CCNCC3)c2)CC1`, the INHIBITION is reported as 2.55%. `Cc1noc(C)c1CN1CCn2cc(CN3CCOCC3)nc2C1` gave an INHIBITION of -50%. `OC1CN(c2nc3c(C(F)(F)F)cccc3s2)C1` showed an INHIBITION of -40%. Work on `NCc1n[nH]c(-c2ccc(F)cc2)n1` yielded an INHIBITION of -19.7%. For `Cc1cnc(C)c(N2CCC(c3nccn3Cc3cscn3)CC2)n1`, the INHIBITION was 8.51%. `Cc1nnsc1C(=O)N1CCCCC1c1cc2nc(C)c(C)c(O)n2n1` (stereo not drawn) showed an INHIBITION of 19.3%. With `CCn1cc(CN2CCC3(CC2)c2ccccc2CC3O)cn1` (stereo not drawn) the INHIBITION was 2.7%. With `CNC(=O)CS(=O)(=O)C1CCN(S(=O)(=O)c2ccccc2Br)CC1` the INHIBITION was -26.6%. For `CCSc1ncc(CN2CC[C@@](O)(COC)C(C)(C)C2)cn1`, the INHIBITION was 43.5%. `Cc1noc([C@]23COC[C@H]2CN(C(=O)N2CCCC2)C3)n1` gave an INHIBITION of 15.8%. `Cc1cc(CN2C[C@@H]3COC[C@]3(CNC(=O)N(C)C)C2)no1` was tested, and the INHIBITION was 45.1%. For `CC(C)c1nn(C)c(Cl)c1CNC1CCOc2ccccc21` (stereo not drawn), the INHIBITION was 53.3%. `CC(C)c1noc(C(C)N2CCC(c3nc4ccccc4[nH]3)CC2)n1` (stereo not drawn) showed an INHIBITION of 36.5%. `CCCc1cncnc1N1CCC(NCc2ccc(O)cc2)CC1` gave an INHIBITION of 29.9%. Work on `CCOC(=O)CSc1nnc([C@@H](N)CC(C)C)o1` yielded an INHIBITION of 12.3%. Compound `Cc1cc(C[C@@H]2COC[C@H]2NCc2ccc(C)c(C)c2)on1` has an INHIBITION of 1.5%. With `Cc1ccc2nc(NCCN3CCOCC3)n(C)c(=O)c2c1` the INHIBITION was -22.4%. `Cc1nn(C)cc1C(=O)N1C[C@@H]2CC[C@H]1CN(S(=O)(=O)N(C)C)C2` gave an INHIBITION of -109%. Work on `CN(C)Cc1ccnc(C2CN(Cc3nccs3)CCO2)n1` (stereo not drawn) yielded an INHIBITION of 35.2%. `CC1CCN(CC(O)CNc2ccc(Cl)cn2)CC1` (stereo not drawn) was tested, and the INHIBITION was 35.6%. `COCC(=O)NCC1CCC(c2ccnc3ncnn23)CC1` (stereo not drawn) showed an INHIBITION of 15.5%. In the case of `c1ccc2c(NC3CCc4ncnn4C3)ncnc2c1` (stereo not drawn), the INHIBITION is reported as 63.8%. `Cc1nccn1-c1ccc(NS(=O)(=O)c2cnn(C(C)C)c2)cn1` was tested, and the INHIBITION was -2.97%. Work on `CC1CCN(C(=O)[C@@H]2CC[C@@H]3[C@@H](CCN3c3ncc(F)cn3)O2)CC1` yielded an INHIBITION of 62.4%. Work on `CN1CCN(C2CCN(Cc3cn4ccccc4n3)CC2)C1=O` yielded an INHIBITION of -22.3%. `c1ccc(CNc2ccccc2N2CCCC2)nc1` was tested, and the INHIBITION was 74.8%. `COCCN1CCC(NCc2ccc(Cl)cc2)C1` (stereo not drawn) showed an INHIBITION of 23.4%. `O=c1c2cccc(Cl)c2ncn1C1CCNC1` (stereo not drawn) gave an INHIBITION of 56.3%. `Nc1nonc1C(=O)N1Cc2ccccc2OC2(CCOCC2)C1` was tested, and the INHIBITION was 8.72%. `Cc1cc(-c2cnc(NC3CC3)nc2-c2ccc(C)o2)on1` was tested, and the INHIBITION was 39.2%. `O=c1c2cccc(C(F)(F)F)c2ncn1C1CCNC1` (stereo not drawn) was tested, and the INHIBITION was 53.6%. With `O=C(Nc1nncs1)N1CCC(c2ccc(O)cc2)CC1` the INHIBITION was -1.45%. With `c1ccc(-n2ncc(CN3CCCC3Cn3cccn3)n2)cc1` (stereo not drawn) the INHIBITION was -0.75%. `CNC(=O)CN1CC[C@H]2CN(C(=O)c3ccc(C)cc3)C[C@H]2C1` gave an INHIBITION of -99.2%. In the case of `CC(C)CNC(=O)c1nc(COc2ccc3c(c2)OCO3)no1`, the INHIBITION is reported as 57.7%. For `COc1cccc(CN2CCC3(CCN(C(=O)[C@H]4CCCO4)CC3)C2)c1`, the INHIBITION was 43.2%. With `O=C(C1CCOC1)N1CCC2(CCN(Cc3nccs3)C2)CC1` (stereo not drawn) the INHIBITION was 46.2%. `CC(=O)c1c(C)nn(CC(=O)N2CCCC2c2ccc(C(N)=O)s2)c1C` (stereo not drawn) gave an INHIBITION of 65.7%. `CCC(=O)N1CCC2(CC1)CC(CC(N)=O)c1ccc(F)cc12` (stereo not drawn) gave an INHIBITION of -26.5%. Compound `Cc1csc(N2CCN(C(=O)C3(C#N)CCCC3)CC2)n1` has an INHIBITION of -9.75%. In the case of `CC(C)C[C@H](Nc1nc(C2CCCC2)nc2c1cnn2C)C(N)=O`, the INHIBITION is reported as 61%. `Cc1cccnc1CCNC(=O)CC1C(=O)NCCN1CCC(C)C` (stereo not drawn) gave an INHIBITION of -23%. Work on `COCc1noc(CC2CN(c3ncnc4sc(C)c(C)c34)CCO2)n1` (stereo not drawn) yielded an INHIBITION of -12.5%. In the case of `Cc1nccn1CCC1CCN(c2ncccn2)CC1`, the INHIBITION is reported as 48.5%. In the case of `O=C(O)c1ccc2ccc(N3CCN(CC4CC4)CC3)n2c1`, the INHIBITION is reported as 54.1%. `Cn1cccc1C(=O)N1C[C@@H]2CCCO[C@@H]2[C@H](N2CCOCC2)C1` showed an INHIBITION of 30.5%. `COc1ccc(-n2cccn2)c(CN2CCOCC(CN(C)C)C2)c1` (stereo not drawn) was tested, and the INHIBITION was 15.2%.
